Assay results published in the supplement of paper PMC10849652.
Targets with a hit are over-represented here; the source holds about 7,900 in all. About 0.6% of all pairs of compound and target were hits.

Assays:
Experiment in all cases: log2 fold change, soluble protein after heating vs DMSO (PISA); higher = thermal stabilisation; K562 cells, 10 uM, 30 min; active = over 0.2 and 3.5 SD of the protein, either way, in both replicates (recomputed)
[1] = compound: C1COCCN1CCN2C3=CC=CC=C3N=C2NC(=O)C4=CC(=CC=C4)[N+](=O)[O-] [IRAK-1-4 Inhibitor I]
How it was run: (§1)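 K562 cells at 2×10^6 cells/mL were treated with 10 μM compound for 30 min. Aliquots were heated for 3 min across 48°C-58°C, pooled, and extracted in PBS with 0.5% NP-40 at 4°C; soluble protein was the supernatant after 21,000xg for 90 min. Soluble protein was quantified by TMTpro 16plex LC-MS/MS with channel sums equalised, and reported as log2 fold change in thermal stability against DMSO controls, with values from duplicates.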

[2] = compound: C=CC(=O)N1CCC[C@@H](n2nc(-c3ccc(Oc4ccccc4)cc3)c3c(N)ncnc32)C1 [ibrutinib]
How it was run: as §1

[3] = compound: CC(=O)c1cnc2ccc(-c3cc(Cl)c(O)c(Cl)c3)nc2c1N[C@H]1CC[C@H](CN(C)C)CC1
How it was run: as §1

[4] = compound: CC(C)(C)Cn1c(N)nc2ccc(-c3[nH]c(C(C)(C)C)nc3-c3ccc(F)cc3)nc21 [ralimetinib]
How it was run: as §1

[5] = compound: CC(C)(O)CC(=O)NCCn1ccc2ncnc(Nc3ccc(Oc4cccc(C(F)(F)F)c4)c(Cl)c3)c21
How it was run: as §1

[6] = compound: CC(C)C1=C2N=C(C=C(N2N=C1)NCC3=CC=CC=C3)NCCCCCCN
How it was run: as §1

[7] = compound: CC(C)C[C@@H](C=O)NC(=O)[C@H](CC(C)C)NC(=O)[C@H](CC(C)C)NC(=O)OCc1ccccc1
How it was run: as §1

[8] = compound: CC(C)N(C[C@H]1O[C@@H](n2cnc3c(N)ncnc32)[C@H](O)[C@@H]1O)[C@H]1C[C@@H](CCc2nc3cc(C(C)(C)C)ccc3[nH]2)C1 [pinometostat]
How it was run: as §1

[9] = compound: CC1=C(C(CC(=O)N1)C2=CC=C(C=C2)C(F)(F)F)C(=O)NC3=C(C=C4C(=C3)C=NN4)F
How it was run: as §1

[10] = compound: CC1=C(C2=C(C=C1)C(=O)C3=CC=CC=C3N2CCCN)C
How it was run: as §1

Measured: log2 fold change

POM121 (UniProt Q96HA1)
UniProt Q96HA1, sequence (Q96HA1 whole entry, looked up): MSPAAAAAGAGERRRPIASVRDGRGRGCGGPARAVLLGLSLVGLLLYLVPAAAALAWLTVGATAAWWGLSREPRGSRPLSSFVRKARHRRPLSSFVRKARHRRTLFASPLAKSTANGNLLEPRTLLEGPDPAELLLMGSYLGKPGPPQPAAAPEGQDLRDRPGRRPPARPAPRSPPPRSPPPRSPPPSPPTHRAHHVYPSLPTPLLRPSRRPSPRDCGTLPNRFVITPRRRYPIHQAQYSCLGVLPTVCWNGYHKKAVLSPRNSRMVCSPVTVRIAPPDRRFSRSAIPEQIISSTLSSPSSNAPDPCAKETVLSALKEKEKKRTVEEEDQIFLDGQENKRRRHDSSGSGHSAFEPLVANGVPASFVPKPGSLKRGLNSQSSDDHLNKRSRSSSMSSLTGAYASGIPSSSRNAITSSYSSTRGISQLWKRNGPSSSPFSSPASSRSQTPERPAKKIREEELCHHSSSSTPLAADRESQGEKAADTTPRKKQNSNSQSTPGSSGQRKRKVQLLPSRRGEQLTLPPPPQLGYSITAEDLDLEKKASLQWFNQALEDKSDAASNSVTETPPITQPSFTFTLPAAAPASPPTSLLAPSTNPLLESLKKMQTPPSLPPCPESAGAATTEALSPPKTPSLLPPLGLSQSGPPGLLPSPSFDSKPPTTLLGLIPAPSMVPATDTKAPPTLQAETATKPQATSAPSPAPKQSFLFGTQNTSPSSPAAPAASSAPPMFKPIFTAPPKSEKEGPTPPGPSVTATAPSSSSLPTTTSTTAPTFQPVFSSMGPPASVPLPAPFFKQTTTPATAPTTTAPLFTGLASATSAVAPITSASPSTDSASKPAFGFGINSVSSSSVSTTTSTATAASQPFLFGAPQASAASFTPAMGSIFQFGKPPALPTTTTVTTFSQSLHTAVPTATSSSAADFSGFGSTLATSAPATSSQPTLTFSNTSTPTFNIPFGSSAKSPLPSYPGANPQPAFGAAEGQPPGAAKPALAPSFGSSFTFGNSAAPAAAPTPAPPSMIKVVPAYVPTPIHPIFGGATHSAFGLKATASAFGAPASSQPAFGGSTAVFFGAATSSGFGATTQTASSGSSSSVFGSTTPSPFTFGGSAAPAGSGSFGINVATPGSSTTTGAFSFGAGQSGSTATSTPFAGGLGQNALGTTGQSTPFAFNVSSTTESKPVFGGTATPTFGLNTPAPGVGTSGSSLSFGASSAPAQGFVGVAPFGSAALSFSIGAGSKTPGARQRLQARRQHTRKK
inactive: [1] -0.022 | [2] 0.005 | [3] -0.164 | [4] 0.083 | [5] 0.016 | [6] -0.241 | [7] 0.178 | [8] 0.065 | [9] -0.042 | [10] -0.057

PIP4K2C (UniProt Q8TBX8)
UniProt Q8TBX8, sequence (Q8TBX8 whole entry, looked up): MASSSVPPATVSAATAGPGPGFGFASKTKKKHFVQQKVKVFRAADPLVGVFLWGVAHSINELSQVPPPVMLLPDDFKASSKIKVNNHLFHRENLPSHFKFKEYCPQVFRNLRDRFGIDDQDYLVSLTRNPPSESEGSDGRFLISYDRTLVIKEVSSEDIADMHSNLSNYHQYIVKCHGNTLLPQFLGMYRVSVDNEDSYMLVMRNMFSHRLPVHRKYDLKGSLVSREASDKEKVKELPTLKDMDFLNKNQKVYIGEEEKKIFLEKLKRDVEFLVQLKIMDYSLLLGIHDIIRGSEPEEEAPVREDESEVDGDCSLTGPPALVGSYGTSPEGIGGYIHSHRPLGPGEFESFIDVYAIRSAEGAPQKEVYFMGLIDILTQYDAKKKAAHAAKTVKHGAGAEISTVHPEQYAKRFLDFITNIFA
inactive: [1] 0.607 | [2] 0.064 | [4] -0.019 | [5] -0.14 | [6] 0.095 | [7] 0.003 | [8] -0.006 | [9] -0.106 | [10] 0.018
active: [3] 1.48

PPP1R14A (UniProt Q96A00)
inactive: [1] 0.041 | [2] -0.01 | [3] 0.036 | [4] 0.218 | [5] -0.009 | [6] 0.126 | [7] -0.122 | [8] -0.065 | [9] 0.01 | [10] -0.073

PRKD2 isoform 3 (UniProt Q9BZL6)
UniProt Q9BZL6, sequence (Q9BZL6 whole entry, looked up): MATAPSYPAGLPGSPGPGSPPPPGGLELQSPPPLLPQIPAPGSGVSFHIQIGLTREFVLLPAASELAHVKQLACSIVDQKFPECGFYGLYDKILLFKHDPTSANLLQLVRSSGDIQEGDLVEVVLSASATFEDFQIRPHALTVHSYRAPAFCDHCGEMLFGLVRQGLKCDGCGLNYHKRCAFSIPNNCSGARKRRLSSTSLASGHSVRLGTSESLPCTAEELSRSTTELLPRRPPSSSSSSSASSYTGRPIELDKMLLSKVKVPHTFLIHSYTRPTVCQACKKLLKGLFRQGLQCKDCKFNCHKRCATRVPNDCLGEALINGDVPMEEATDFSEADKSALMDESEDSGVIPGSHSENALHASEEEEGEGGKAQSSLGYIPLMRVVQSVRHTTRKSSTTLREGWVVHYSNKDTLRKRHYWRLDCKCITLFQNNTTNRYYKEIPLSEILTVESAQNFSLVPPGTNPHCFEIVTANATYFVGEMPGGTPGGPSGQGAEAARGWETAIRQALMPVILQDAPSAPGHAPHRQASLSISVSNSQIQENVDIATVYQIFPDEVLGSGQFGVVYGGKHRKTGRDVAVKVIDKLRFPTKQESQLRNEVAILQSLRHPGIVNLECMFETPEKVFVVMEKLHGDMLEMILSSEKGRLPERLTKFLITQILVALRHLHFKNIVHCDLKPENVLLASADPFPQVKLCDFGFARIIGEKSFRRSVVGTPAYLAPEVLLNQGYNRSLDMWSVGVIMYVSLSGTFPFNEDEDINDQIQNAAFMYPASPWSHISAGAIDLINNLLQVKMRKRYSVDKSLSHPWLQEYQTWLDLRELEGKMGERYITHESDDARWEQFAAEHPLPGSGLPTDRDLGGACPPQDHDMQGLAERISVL
inactive: [1] -0.046 | [2] -0.057 | [4] 0.089 | [5] -0.302 | [6] -0.216 | [7] 0.074 | [8] 0.056 | [9] 0.192 | [10] -0.087
active: [3] -1.03

PIGT (UniProt Q969N2)
inactive: [1] -0.016 | [2] 0.01 | [3] -0.009 | [4] 0.022 | [5] -0.067 | [6] -0.089 | [7] 0.002 | [8] 0.045 | [9] 0.018 | [10] 0.01

PEF1 (UniProt Q9UBV8)
inactive: [1] 0.003 | [2] -0.002 | [3] -0.03 | [4] -0.057 | [5] -0.092 | [6] -0.094 | [7] -0.085 | [8] -0.041 | [9] -0.014 | [10] 0.085

PPT2 isoform 3 (UniProt Q9UMR5)
UniProt Q9UMR5, sequence (Q9UMR5 whole entry, looked up): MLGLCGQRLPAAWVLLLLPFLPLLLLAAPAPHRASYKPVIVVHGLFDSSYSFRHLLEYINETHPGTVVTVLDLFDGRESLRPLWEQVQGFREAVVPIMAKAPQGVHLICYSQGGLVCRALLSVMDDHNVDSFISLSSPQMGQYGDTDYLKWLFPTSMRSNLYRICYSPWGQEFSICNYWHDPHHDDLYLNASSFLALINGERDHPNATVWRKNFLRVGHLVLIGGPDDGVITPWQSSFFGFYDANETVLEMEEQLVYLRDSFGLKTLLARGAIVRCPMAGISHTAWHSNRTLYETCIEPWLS
inactive: [1] 0.078 | [2] 0.036 | [3] -0.04 | [4] 0.052 | [5] 0.006 | [6] -0.17 | [7] -0.014 | [8] -0.041 | [9] -0.012 | [10] 0.037

PXK (UniProt Q7Z7A4)
inactive: [1] 0.032 | [2] 0.042 | [3] -0.012 | [4] 0.1 | [5] -0.023 | [6] -0.201 | [7] 0.037 | [8] 0.012 | [9] -0.024 | [10] 0.057

PTK2B (UniProt Q14289)
inactive: [1] -0.095 | [2] -0.257 | [3] -0.018 | [4] 0.178 | [5] -0.026 | [6] -0.244 | [7] 0.052 | [8] 0.004 | [9] -0.014 | [10] 0.061

PJA2 (UniProt O43164)
UniProt O43164, sequence (O43164 whole entry, looked up): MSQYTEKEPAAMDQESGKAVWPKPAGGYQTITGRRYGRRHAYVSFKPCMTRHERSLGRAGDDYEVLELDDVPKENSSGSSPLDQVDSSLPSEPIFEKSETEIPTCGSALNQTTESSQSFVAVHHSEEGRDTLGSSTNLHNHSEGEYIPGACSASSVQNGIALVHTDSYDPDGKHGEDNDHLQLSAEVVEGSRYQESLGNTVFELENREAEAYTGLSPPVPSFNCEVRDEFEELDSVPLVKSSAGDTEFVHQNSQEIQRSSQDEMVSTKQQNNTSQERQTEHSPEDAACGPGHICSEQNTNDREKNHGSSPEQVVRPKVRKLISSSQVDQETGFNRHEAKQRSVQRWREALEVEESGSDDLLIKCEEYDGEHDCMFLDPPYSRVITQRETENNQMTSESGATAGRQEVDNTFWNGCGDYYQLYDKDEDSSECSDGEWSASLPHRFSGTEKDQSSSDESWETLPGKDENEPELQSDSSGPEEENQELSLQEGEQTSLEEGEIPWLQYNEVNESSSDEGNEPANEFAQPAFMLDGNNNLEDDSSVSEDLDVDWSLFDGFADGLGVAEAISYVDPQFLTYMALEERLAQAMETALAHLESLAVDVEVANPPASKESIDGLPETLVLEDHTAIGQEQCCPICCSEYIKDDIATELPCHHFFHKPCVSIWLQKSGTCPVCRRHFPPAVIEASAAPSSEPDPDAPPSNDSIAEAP
active: [10] -0.308
inactive: [1] 0.061 | [2] 0.023 | [3] 0.091 | [4] -0.004 | [5] -0.02 | [6] -0.013 | [7] 0.169 | [8] -0.005 | [9] 0.05

PGGT1B (UniProt P53609)
inactive: [1] 0.003 | [2] -0.004 | [3] -0.062 | [4] -0.055 | [5] 0.026 | [6] -0.019 | [7] 0.026 | [8] -0.03 | [9] 0.027 | [10] -0.028

PYGL (UniProt P06737)
UniProt P06737, sequence (P06737 whole entry, looked up): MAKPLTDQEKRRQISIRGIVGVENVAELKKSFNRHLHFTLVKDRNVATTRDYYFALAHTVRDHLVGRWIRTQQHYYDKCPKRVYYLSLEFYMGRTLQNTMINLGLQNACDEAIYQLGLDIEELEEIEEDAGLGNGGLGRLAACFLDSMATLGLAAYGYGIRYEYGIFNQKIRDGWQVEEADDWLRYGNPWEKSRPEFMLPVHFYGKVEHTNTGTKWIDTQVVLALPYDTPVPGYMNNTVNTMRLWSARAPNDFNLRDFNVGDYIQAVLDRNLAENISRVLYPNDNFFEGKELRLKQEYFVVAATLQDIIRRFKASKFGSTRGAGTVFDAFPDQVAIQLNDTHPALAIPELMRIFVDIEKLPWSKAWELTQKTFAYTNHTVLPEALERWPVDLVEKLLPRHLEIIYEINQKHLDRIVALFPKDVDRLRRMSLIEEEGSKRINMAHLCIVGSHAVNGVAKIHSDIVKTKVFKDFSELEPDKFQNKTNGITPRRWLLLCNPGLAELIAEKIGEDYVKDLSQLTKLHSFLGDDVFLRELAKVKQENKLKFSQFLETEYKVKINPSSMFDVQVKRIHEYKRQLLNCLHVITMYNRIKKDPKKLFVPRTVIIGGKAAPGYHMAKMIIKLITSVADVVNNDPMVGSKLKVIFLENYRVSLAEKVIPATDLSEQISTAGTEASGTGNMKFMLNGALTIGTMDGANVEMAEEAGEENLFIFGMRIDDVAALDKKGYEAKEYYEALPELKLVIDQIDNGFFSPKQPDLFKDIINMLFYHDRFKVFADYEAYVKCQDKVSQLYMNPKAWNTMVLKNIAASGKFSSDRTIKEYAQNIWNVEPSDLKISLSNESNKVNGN
inactive: [1] 0.004 | [2] 0.033 | [3] -0.143 | [4] -0.038 | [5] 0.055 | [6] 0.068 | [7] -0.031 | [8] -0.007 | [9] 0.019 | [10] 0.021

PCGF2 (UniProt P35227)
inactive: [1] -0.077 | [2] -0.101 | [3] -0.164 | [4] -0.036 | [5] 0 | [6] -0.095 | [7] 0.065 | [8] -0.075 | [9] -0.119 | [10] 0.107

PTP4A2 (UniProt Q12974)
UniProt Q12974, sequence (Q12974 whole entry, looked up): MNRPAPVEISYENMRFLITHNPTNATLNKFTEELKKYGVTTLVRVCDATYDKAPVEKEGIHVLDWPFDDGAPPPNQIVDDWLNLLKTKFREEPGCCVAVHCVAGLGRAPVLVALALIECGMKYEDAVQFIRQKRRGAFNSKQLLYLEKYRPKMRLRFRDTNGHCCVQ
inactive: [1] 0.019 | [2] 0.16 | [3] 0.065 | [4] 0.051 | [5] -0.051 | [6] 0.035 | [7] -0.157 | [8] -0.044 | [9] 0.191 | [10] -0.164

POLD3 (UniProt Q15054)
UniProt Q15054, sequence (Q15054 whole entry, looked up): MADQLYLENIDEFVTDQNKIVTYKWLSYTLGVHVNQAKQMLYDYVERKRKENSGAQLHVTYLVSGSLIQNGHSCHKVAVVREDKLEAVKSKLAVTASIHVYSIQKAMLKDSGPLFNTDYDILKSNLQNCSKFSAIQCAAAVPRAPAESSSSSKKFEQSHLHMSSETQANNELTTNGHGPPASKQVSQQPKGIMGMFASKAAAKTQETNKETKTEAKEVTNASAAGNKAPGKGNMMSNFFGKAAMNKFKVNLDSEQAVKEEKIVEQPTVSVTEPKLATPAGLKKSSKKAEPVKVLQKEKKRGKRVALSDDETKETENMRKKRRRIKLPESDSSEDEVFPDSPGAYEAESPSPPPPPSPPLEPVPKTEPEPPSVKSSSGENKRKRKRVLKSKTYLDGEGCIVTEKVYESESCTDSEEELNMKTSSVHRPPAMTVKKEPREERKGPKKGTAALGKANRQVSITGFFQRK
active: [6] -0.357
inactive: [1] -0.013 | [2] -0.01 | [3] -0.043 | [4] -0.001 | [5] -0.114 | [7] -0.117 | [8] -0.016 | [9] -0.091 | [10] 0.013
